Screening results from PubChem.
Shown are actives, neighbours in structure and some others; about 7.3% of the full set was active somewhere.
NPC1 promoter act: NPC1 promoter activation; Huh7 NPC1 promoter luciferase reporter, 24 h; Potency, µM (titrated, usually from 9.22 µM), for inactives: top-dose activation, actives largely listed as activators; 2.4% of 320,000 active; AID 485313; also: % of control where 0% means no effect; nearly all actives have a fitted effect of over 60% in size
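Cells: Huh7 expressing luciferase under the NPC1 promoter, 1500/well. Seeded 2 h, compound added, incubated 24 h at 37 °C. Luciferase reagent, 10 min ambient, then luminescence.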
SMN2 splice enh: SMN2 splice variant enhancement | HEK293 SMN2-luciferase splicing reporter, luminescence, 30-36 h | Potency, µM (top dose mostly 46.1 µM), for inactives: at the highest dose activity change, positive = activation, usual class: activators | 2.8% of 210,000 active; also: % of control where 0% means no effect; nearly all actives have a fitted effect of over 55% in size
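HEK293 cells carry an SMN2 […]–luciferase reporter in which exon 7 inclusion puts luciferase in frame. Cells were plated 10-12 h before compound addition, then incubated 30-36 h at 37C. ONE-Glo luminescence was read; sodium butyrate at 4.5 mM final served as control.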
Rab9 prom act: activates the Rab9 promoter; Huh7 Rab9 promoter-luciferase reporter, luminescence, 24 h; Potency, µM (titrated, usually from 9.22 µM), without a hit: top-dose activation, negative = inhibition, most hits filed as activators; 2.8% of 320,000 active; also: % of control where 0% means no effect; nearly all actives have a fitted effect of over 60% in size
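Huh7 reporter line, Rab9 promoter upstream of luciferase. Compound exposure 24 h at 37 °C in reduced-serum medium with 10% FBS. Read-out: luminescence.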
FLuc counter: firefly luciferase modulation, counter-screen for miR-21 project | P08659 | purified FLuc, Km substrates, luminescence inhibition | Potency, µM (titrated, usually from 57.5 µM), without a hit: top-dose activity change, negative = inhibition, hits mostly inhibitors | 6.9% of 360,000 active;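 also: plate controls were vehicle for no effect and reference inhibitor for full effect; nearly all actives have a fitted effect of over 55% in size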
Target sequence (P08659 whole entry, looked up): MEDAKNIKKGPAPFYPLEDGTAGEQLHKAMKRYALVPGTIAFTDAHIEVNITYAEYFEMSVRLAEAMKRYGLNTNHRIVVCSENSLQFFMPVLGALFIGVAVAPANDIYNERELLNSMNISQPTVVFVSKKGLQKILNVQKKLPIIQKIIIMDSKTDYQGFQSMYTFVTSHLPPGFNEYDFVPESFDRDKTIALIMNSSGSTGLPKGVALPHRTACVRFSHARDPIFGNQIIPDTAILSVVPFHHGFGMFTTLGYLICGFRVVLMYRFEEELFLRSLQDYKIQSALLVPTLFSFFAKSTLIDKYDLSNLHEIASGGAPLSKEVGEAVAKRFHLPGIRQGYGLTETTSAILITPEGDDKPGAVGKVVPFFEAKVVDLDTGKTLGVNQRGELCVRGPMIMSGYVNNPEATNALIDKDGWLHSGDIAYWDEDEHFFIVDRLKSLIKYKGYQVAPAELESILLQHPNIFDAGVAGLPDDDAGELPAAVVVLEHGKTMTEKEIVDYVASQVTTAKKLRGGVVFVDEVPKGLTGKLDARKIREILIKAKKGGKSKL
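Purified P. pyralis luciferase (10nM final) with 10uM D-luciferin and 10uM ATP (Km levels) in 50mM Tris acetate pH 7.5, 10mM Mg acetate, 0.01% Tween-20, 0.05% BSA; qHTS 6-point titration, ~60 µM downward; luminescence read.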
Luc counter: Kinase-Glo luciferase inhibition (counter-screen); Q27757; Kinase-Glo luciferase, ATP luminescence, 8 min; Potency, µM (titrated, usually from 38.3 µM), inactives show at the top dose activity change, negative = inhibition, actives largely listed as inhibitors; 0.28% of 200,000 active; also: % is scaled to controls: 0 for no effect and ±100 for the full control effect; nearly all actives have a fitted effect of over 60% in size
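Luminescence was the read-out, taken after 8-minute incubation at ambient temperature. Luciferase turned over luciferin with 10 uM ATP in imidazole pH 7.2 buffer containing KCl, MgCl2, Tween 20 and BSA.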
ELG1 genotoxic: inducers of genotoxicity in HEK293T ELG1-luciferase cells | Potency, µM (titrated, usually from 46 µM), without a hit: at the highest dose activity change, positive = activation, usual class: activators | AID 504466 | 1.3% of 330,000 active | HEK293T ELG1-luciferase reporter, luminescence, 16 h; also: % of control where 0% means no effect; nearly all actives have a fitted effect of over 60% in size
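After overnight (16 hr) compound treatment at 37 °C, ELG1-luciferase HEK293T cells were lysed with ONE-Glo; luminescence quantified 30 min later at room temperature.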
* = called active by the depositor; ? = inconclusive; . = no result given; [ ] = another dose, or the depositor's remark. Calls follow the shape of the dose curve; as a rule, active = well fitted curve in the direction sought with a large enough effect; inconclusive = small, poorly fitted or top-dose-only effect, or another doubt; inactive = no such curve, though single readings can be large; an effect the other way counts as inactive or inconclusive. Potency is read from the fitted curve at half-maximal effect.

SMILES	NPC1 promoter act	SMN2 splice enh	Rab9 prom act	FLuc counter	Luc counter	ELG1 genotoxic
COc1ccc(Cc2nc3ccc(C(=O)NCC(C)(C)OC)cc3o2)cc1	3.55µM*	.	3.55µM*	19µM*	.	?
COc1ccc(/C=C2\SC(=O)N(CCC(=O)N(C)C3CCS(=O)(=O)C3)C2=O)cc1 (stereo unspecified)	28.0%	.	25.7%	10.7µM*	.	16.7%
CCc1nn2c(-c3ccco3)ccnc2c1-c1ccc(F)cc1	.	-4.3%	.	10.7µM*	.	.
COc1ccccc1CN1CC(C(=O)NCc2ccc(C)c(F)c2)CCC1=O (stereo unspecified)	-5.7%	.	1.2%	-1.9%	.	2.1%
Cc1cc(C)n2nc(C(=O)N3CCCC(Nc4ccc(C(C)C)cc4)C3)cc2n1 (stereo unspecified)	-6.8%	.	-2.7%	-0.2%	.	-2.1%[9.26 µM]
CCOc1ccc(S(=O)(=O)NCC(c2ccc(N(C)C)cc2)N2CCc3ccccc32)cc1 (stereo unspecified)	.	.	.	1.4%	.	.
COc1ccc(-c2cc(-c3ccccc3)nc(SCC(=O)Nc3ccccc3F)c2C#N)cc1	.	-9.4%	.	-1.5%	.	.
CC(C)Cc1nc(N2CCN(C(=O)Cc3ccccc3)CC2)c(C#N)c2c1COC(C)(C)C2	-5.8%	.	2.7%	1.2%	.	-4.5%
CN(C)c1ccc(N/C=C/C(=O)c2ccc(F)cc2)cc1	3.16µM*	10µM*	2.51µM*	0.477µM*	?	2.06µM*
Cc1cc(C)nc(Nc2ccc(F)cc2)n1	-3.6%	.	-3.2%	0.5%	.	9.2%
CC(=O)c1cccc(NC(=O)c2ccc3c(c2)CCN3S(=O)(=O)c2ccccc2)c1	-1.1%	-7.7%	-7.4%	-6.4%	.	-6.8%
CC(C)Cc1nnc(NC(=O)C23CC4CC(CC(C4)C2)C3)s1	6.9%	.	15.0%	-8.1%	.	-0.7%
CC1CSc2nc3sc4c(c3c(=O)n21)CCCC4 (stereo unspecified)	15.6%	-14.1%	22.3%	?	7.2%	7.0%
COCc1nnc(NC(=O)c2cccc(NC(=O)c3ccccc3)c2)s1	13.1%	.	16.0%	19µM*	.	-0.6%
COc1ccc(C(=O)Nc2ccc(C(=O)Nc3cccnc3)cc2)cc1	1.3%	.	19.0%	-1.1%	.	?
COc1ccc(OC)c(S(=O)(=O)ON2C(=O)c3ccccc3C2=O)c1	-16.1%	.	-4.0%	?	.	10.0%
Cc1ccc(-n2[nH]c(C)c(/C=N/Nc3ccc([N+](=O)[O-])cc3[N+](=O)[O-])c2=O)cc1	-7.9%	-63.1%	-11.0%	19µM*	?	-10.7%
O=C(Nc1nc2c(ccc3ccccc32)s1)c1ccco1	?	24.0%	?	13.5µM*	-0.6%	6.4%
CC1CCCCC12NC(=O)N(CC(=O)OCc1ccccc1Cl)C2=O (stereo unspecified)	-0.4%	.	-8.3%	1.1%	.	-0.6%
COc1ccc(N=C2C(=O)Nc3ccc(C)c(Br)c32)cc1	-3.9%	.	-6.8%	8.49µM*	.	3.5%
c1cnc2nc(-c3ccc4c(c3)OCO4)cn2c1	?	.	2.51µM*	9.53µM*	?	?
O=C(Cn1cc(S(=O)(=O)Cc2ccccc2Cl)c2ccccc21)Nc1cccc(C(F)(F)F)c1	.	.	.	-4.6%	.	.
COc1ccc(-n2c(C)cc(C3=NNC(=NC4CC4)SC3)c2C)cc1	-2.4%	3.98µM*	-0.1%	5.36µM*	-5.8%	?
COc1ccc(C(=O)Nc2nnc(C)s2)cc1	.	11.2µM*	.	13.5µM*	.	.
O=C(Nc1ccc(Cl)cc1)c1ccc2c(=O)n3c(nc2c1)CCCCC3	14.9%	.	19.3%	?	.	11.6%
SMILES	NPC1 promoter act	SMN2 splice enh	Rab9 prom act	FLuc counter	Luc counter	ELG1 genotoxic
CCOc1ccc(/C=C2\SC(=S)N(CCCC(=O)NCCCN3CCOCC3)C2=O)cc1	-33.5%	.	-37.2%	9.53µM*	.	-15.6%
Cc1cc(OCc2nc(-c3cccnc3)no2)c(C)cc1Br	11.4%	-3.2%	11.9%	6.4%	-1.6%	13.1%
O=C(COc1ccc(Br)cc1Br)NC(=O)NC1CCCC1	3.55µM*	14.1µM*	3.55µM*	9.53µM*	-4.0%	?
CCc1nnc(NC(=O)C2CCCN(S(=O)(=O)c3ccc(OC)cc3)C2)s1 (stereo unspecified)	3.1%	.	14.9%	19µM*	0.1%	12.3%
Cc1ccc(OCCn2c(=O)sc3ccccc32)cc1	3.55µM*	12.6µM*	?	6.75µM*	-2.7%	?
CCn1c(C)cc(/C=C2/SC(=O)N(C(C)C(=O)OC)C2=O)c1C (stereo unspecified)	3.16µM*	.	3.98µM*	6.01µM*	.	?
Cc1ccc(S(=O)(=O)Nc2cccc(-c3ccc(N4CCCCCC4)nn3)c2)cc1C	?	.	3.16µM*	6.01µM*	.	?
COc1ccc(C2NC(=O)CS2)cc1OC (stereo unspecified)	-2.3%	11.2%	0.3%	-0.3%	0.1%	2.6%
Cc1cccc(N2CCN(C(=O)c3ccc4c(c3)N(Cc3cccc(Cl)c3)C(=O)c3ccccc3S4(=O)=O)CC2)c1C	.	.	.	-1.9%	.	.
O=S(=O)(NCc1ccccc1F)NCc1ccccc1F	-2.5%	20.2%	-1.3%	1.6%	-4.3%	-0.4%
O=C(O)c1cc(N/N=C2/CC(c3ccccc3)Oc3ccccc32)ccc1Cl (stereo unspecified)	-0.9%	-2.9%[1.84 µM]	5.4%	26.9µM*	-2.4%	9.8%
Cn1c(SCc2c(F)cccc2Cl)nnc1-c1cccs1	?	20µM*	2.24µM*	15.1µM*	-2.2%	13µM*
COc1ccc(-n2ncc3c(NCc4cccnc4)ncnc32)cc1	1.26µM*	.	1µM*	6.75µM*	.	?
O=C(COc1ccc(Cl)cc1Cl)Nc1ccc(-c2ccc(N3CCOCC3)nn2)cc1	?	.	?	1.9%	.	5.0%
COc1ccc(OC)c(C=Nc2ccccc2-c2nc3ccccc3[nH]2)c1	?	12.6µM*	?	4.78µM*	-1.1%	?
O=C(NCCc1ccccc1)C(=O)NCC1OCCN1S(=O)(=O)c1ccc(F)cc1 (stereo unspecified)	4.6%	.	-8.4%	0.1%	.	1.6%
c1ccc2sc(N3CCN(Cc4ccc5c(c4)OCO5)CC3)nc2c1	.	-2.8%	.	.	1.3%	.
COc1ccc(OCC(=O)NCc2ccc3c(c2)CCN3C(=O)c2ccc(F)cc2)cc1	.	.	.	-17.5%	.	.
COc1ccc2c(c1)CCc1c(-c3noc4c3CCc3cc(OC)ccc3-4)noc1-2	.	-10.4%[9.22 µM]	.	.	-0.7%[7.66 µM]	.
O=C(C1CC1)N1CCN(c2nc3c(F)cc(F)cc3s2)CC1	.	.	.	-19.5%	.	.
Cc1cc(C)c2oc(-c3cccc(NC(=O)c4ccco4)c3)nc2c1	.	5.3%	.	2.69µM*	.	.
CCOc1ccc(NC(=S)N(CCN2CCOCC2)Cc2cc3cc4c(cc3[nH]c2=O)OCCO4)cc1	-1.9%	.	-7.9%	-0.4%	-3.1%	-3.3%
Cc1ccc(Cl)cc1-n1ncc2c(NCc3ccc(F)cc3)ncnc21	.	.	.	-10.8%	.	.
CCN(CC)S(=O)(=O)c1cccc(N=NC2=C(O)CCCC2=O)c1	7.0%	-14.5%	6.9%	-2.7%	-3.5%	0.5%
COc1ccc(Cl)cc1S(=O)(=O)NCc1cccnc1	0.3%	-30.8%	-9.4%	2.4%	-1.9%	-0.5%
CCN(CC)c1ccc(C=C2C(=O)OC(C)(C(C)(C)C)OC2=O)cc1 (stereo unspecified)	-4.7%	8.7%	1.6%	-1.4%	-1.7%	1.4%
